Screening data from PubChem.
Most compounds without a hit are left out; they make up all but 2.2% or so of the library.
Giardia killer: kills Giardia lamblia; Giardia lamblia trophozoite viability; activity change, % at 7.66 µM, hits read low; 340,000 compounds, 0.15% hits; AID 540267; in the data active = activity change below about -80%; inconclusive = between about -30% and that limit;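 also: parasites exposed to compound for two days anaerobically before the ATP read; % is scaled to controls: 0 for no effect and ±100 for the full control effect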
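Viability, read as ATP luminescence: trophozoites at 100 cells/well, compound added, 48 hrs anaerobic at 37 deg C, then 15-30 min room-temperature development before reading.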
rTrxR1 inhibitor: blocks rat thioredoxin reductase 1; O89049; Potency, µM (highest dose often 114 µM), for the others: top-dose activity change, negative = inhibition, most hits filed as inhibitors; recombinant rTrxR1, NADPH fluorescence consumption, selenite substrate; 390,000 compounds, 1% hits; also: potency is read from the fitted curve at half-maximal effect; % is scaled to controls: 0 for no effect and ±100 for the full control effect; nearly all actives have a fitted effect of over 65% in size
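Rat TrxR1 (90 nM in the dispensed reagent) was pre-reduced with 400 uM NADPH for 5 min at room temperature, then incubated with compound for 15 min. After 400 uM selenite was added, NADPH fluorescence (Ex 340/Em 450 nm) was followed for 8 min.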
IL2 activator: activates IL-2 in a cell-based reporter assay | IL-2 activation reporter assay, cell-based qHTS; stimulated with anti-CD3/CD4/CD28 beads; in transgenic mouse T cells | activation, % (series mostly up to about 46 µM) | 360,000 compounds, 0.065% hits; in the data active = activation above about 50%; inconclusive = mostly about 30% to 49%; also: 0% is about no effect
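Screening format: compound pinned onto unstimulated transgenic mouse T cells, 60 min incubation, then anti-CD3/anti-CD4/anti-CD28 bead stimulation for 18 hours at 37 degrees C, followed by EGFP and DsRed detection.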
mIDH1 inhibitor: inhibitors of human mutant IDH1 R132H; O75874; IDH1-R132H enzyme, NADPH consumption, diaphorase/resazurin fluorescence; Potency, µM (doses to about 76.6 µM), for the others: at the top dose activity change, negative = inhibition, usual class: inhibitors; 390,000 compounds, 0.093% hits; also: potency is read from the fitted curve at half-maximal effect; % is scaled to controls: 0 for no effect and ±100 for the full control effect; nearly all actives have a fitted effect of over 65% in size
Target sequence (O75874 whole entry R132H, stated change not applied): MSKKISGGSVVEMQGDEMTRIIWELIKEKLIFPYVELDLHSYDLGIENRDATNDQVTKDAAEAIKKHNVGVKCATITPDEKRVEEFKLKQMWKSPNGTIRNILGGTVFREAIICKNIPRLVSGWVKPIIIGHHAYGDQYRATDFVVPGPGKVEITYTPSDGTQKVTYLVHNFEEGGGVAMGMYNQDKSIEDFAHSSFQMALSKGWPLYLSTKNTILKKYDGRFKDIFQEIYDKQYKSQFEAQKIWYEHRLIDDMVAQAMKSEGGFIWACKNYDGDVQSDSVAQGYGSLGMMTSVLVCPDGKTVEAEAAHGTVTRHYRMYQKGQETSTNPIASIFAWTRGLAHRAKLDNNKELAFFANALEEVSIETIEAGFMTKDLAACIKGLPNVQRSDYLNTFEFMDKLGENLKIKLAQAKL
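IDH1-R132H (0.5 ug/mL dispensed) in pH 7.5 Tris buffer was preincubated 30 min with compound, then given a substrate mix of 0.016 mM NADPH and 2 mM alpha-KG for 80 min at room temperature; remaining NADPH was read by diaphorase/resazurin fluorescence.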
TrxR1 substrate: is turned over as a substrate by rat TrxR1; O89049; purified TrxR1 substrate turnover, NADPH consumption readout; Potency, µM (titrated, usually from 114 µM), for the others: top-dose activity change, negative = substrate turnover; 390,000 compounds, 0.01% hits; AID 588456; also: potency is read from the fitted curve at half-maximal effect; % is scaled to controls: 0 for no effect and ±100 for the full control effect; nearly all actives have a fitted effect of over 50% in size
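Rat TrxR1, dispensed at 90 nM, was prereduced with 400 uM NADPH (final) for 5 min at ~22 deg C, then incubated with compound 15 min before 400 uM selenite. A first-read NADPH fluorescence drop versus no-compound background flagged substrates.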
BRCA1 expr act: increases BRCA1 expression | Potency, µM (series often up to 46.1 µM), for inactives: at the top dose activation, hits mostly activators | AID 624202 | 380,000 compounds, 1.1% hits | MCF7-BRCA1-FFLuc reporter, luminescence, 48 h; response scale: scaled: vehicle 0%, 10 µM genistein 100%; also: potency is read from the fitted curve at half-maximal effect; nearly all actives have a fitted effect of over 80% in size
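Quantitative HTS in MCF7 cells stably reporting BRCA1 expression via firefly luciferase. Compound treatment lasts 48 h at 37 °C in phenol-red free MEM. Activation is expressed relative to genistein at 10 microM and DMSO.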
* marks the source's active call; other numbers are inactive results; i = inactive; ? = inconclusive; . = no result given; [ ] = dose if it differs, or a comment. Unless noted, calls follow the shape of the dose curve; as a rule, active = well fitted curve in the direction sought with a large enough effect; inconclusive = small, poorly fitted or top-dose-only effect, or another doubt; inactive = no such curve, though single readings can be large; an effect the other way counts as inactive or inconclusive.

SMILES | Giardia killer | rTrxR1 inhibitor | IL2 activator | mIDH1 inhibitor | TrxR1 substrate | BRCA1 expr act
CC(=O)c1c(-c2ccccc2)[nH]c2ccccc12 | -1 | -1%[57.1 µM] | 0 | 15% | 2%[57.1 µM] | -51%
O=C(c1ccc(F)cc1)N1CCC(c2ccccc2)C1 (configuration not stated) | -3 | 6%[11.4 µM] | -3 | 0% | 8%[57.1 µM] | 6.3µM*
O=C(COC(=O)/C=C/c1ccco1)NCc1ccco1 | 11 | ? | 0 | -2% | -3% | -3%
C/C(=N/NC(=O)c1ccccn1)c1c[nH]c2ccccc12 | -12 | ? | 0 | 8% | -14% | 7.1µM*
CC1CCN(C(=O)CSc2c(C(C)C)cnc3c2c(=O)n(C)c(=O)n3C)CC1 | . | -13%[57.1 µM] | . | 0% | -9%[57.1 µM] | .
O=C(Nc1ccc2c(c1)OCO2)c1cc(C2CC2)on1 | 4 | 6%[57.1 µM] | -2 | -2% | 8%[57.1 µM] | 4.5µM*
CC1CCCN(C(=O)CSc2cnc3ccccc3n2)C1 (configuration not stated) | 3 | 17% | 2 | 2% | 3% | 11µM*
COC(=O)CSc1ncc2c(n1)-c1ccccc1N(Cc1ccccc1C)S2(=O)=O | . | 24%[57.1 µM] | . | 13% | 9%[57.1 µM] | .
O=C(Nc1ccc(CN2CCCCC2)cc1)Nc1ccccc1Cl | 6 | 6% | 1 | -3% | -3% | 7.1µM*
COC(=O)c1cccc(Cn2c(Cl)c(/C=N/NC(=O)c3ccccc3Cl)sc2=O)c1 | -22 | ? | 0 | 6% | -6% | -43%
CCOc1ccc(-c2nc(S(=O)(=O)c3ccccc3)c(N3CCC(C(N)=O)CC3)o2)cc1 | 19 | 45µM* | -3 | 0% | -6% | -1%
Cc1onc(-c2ccccc2Cl)c1C(=O)Nc1sc2c(c1C#N)CCC2 | 0 | -4% | 0 | -4% | -2% | -2%[1.84 µM]
CCn1nc(-c2ccccc2C)nc2c(=O)n(C)c(=O)nc1-2 | -93* | ? | . | . | 14µM* | -78%
COc1ccc(-c2cc3ccc(O)c(CN4CCC(C)CC4)c3oc2=O)cc1 | . | 45%[57.1 µM] | . | -9% | 103%[57.1 µM] | .
COc1ccc(-c2csc(N)n2)cc1 | -6 | 0% | 1 | -1% | -3% | 10µM*
CCCN(C(=O)c1cc2c(=O)n(CC)c3ccccc3c2s1)c1ccccc1F | . | 35% | . | -17% | 3% | -10%
COc1ccc(NC(=O)c2c(NCc3cccs3)sc3c2CCCCC3)cc1 | . | ? | . | 5% | 0%[57.1 µM] | .
CCN1CCc2c(sc(NC(=S)NC(=O)c3ccccc3)c2C#N)C1 | 33 | 18µM* | 0 | -3% | -8% | 74%
CC(C)C[C@@H](CN=[N+]=[N-])N1CCN(CCc2ccccc2)CCC1=O | . | 1% | . | . | 2% | .
O=C(/C=C/c1ccco1)NCCc1ccc(F)cc1 | 6 | 45µM* | 1 | 0% | 4% | 96%
COc1cccc(C(=O)O/N=C/c2ccc(Sc3ccc(C)cc3)nc2)c1 | -3 | 12%[57.1 µM] | -2 | 11% | 20%[57.1 µM] | 7.1µM*
CCOc1ccc2nc(N3CCOCC3)nc(C)c2c1 | -3 | 11%[57.1 µM] | -1 | 3% | 34%[57.1 µM] | 4.5µM*
COc1cc2nc(N3CCNCC3)nc(N)c2cc1OC | 16 | 79µM* | 1 | 0% | 59% | 1%[1.84 µM]
COc1cccc(C(=O)Nc2nnc(Cc3ccc(OC)c(OC)c3)s2)c1 | -13 | -5% | 0 | 0% | -6% | -11%
CCOc1cccc(C2CC(=O)Nc3cc4c(cc32)OCCO4)c1 (configuration not stated) | . | 12% | . | 14% | -2% | .
SMILES | Giardia killer | rTrxR1 inhibitor | IL2 activator | mIDH1 inhibitor | TrxR1 substrate | BRCA1 expr act
CC(=O)c1cnc2c(-c3ccc(Cl)cc3)cnn2c1C | 18 | 6% | 0 | 1% | -3% | 3.5µM*
CCCN(Cc1cccs1)C(=O)Nc1cc(C)cc(C)c1 | . | 8% | . | 3% | -8% | .
COc1ccccc1C1N=C(Nc2nc3ccccc3o2)NC2=C1C(=O)CC(C)(C)C2 (configuration not stated) | 4 | 23% | . | . | 13% | -36%
COC(=O)c1cc2sc(C)cc2n1CC(=O)Nc1ccc(C)c(C)c1 | . | 15% | . | -9% | 0% | .
N#Cc1nc(COc2ccccc2Cl)oc1NCc1cccnc1 | 2 | 35µM* | -1 | 7% | 2% | 4%
O=C(N/N=C/C=C/c1ccco1)/C(=C/c1ccccc1)NC(=O)c1ccccc1 | 8 | 20µM* | -2 | -1% | -7%[57.1 µM] | 1%
COc1ccc(Br)cc1CNC(=O)Cn1nc(C)n2c(cc3cc(F)ccc32)c1=O | . | 18% | . | -3% | 8% | .
O=C(NC1CCCCC1)c1ccc([N+](=O)[O-])o1 | -95* | -15%[57.1 µM] | 1 | -3% | 2%[57.1 µM] | -78%
COc1ccc(NC(=O)Cn2c(=O)oc3cc(S(=O)(=O)NC4CCCC4)ccc32)cc1OC | . | 16%[57.1 µM] | . | 0% | 0%[57.1 µM] | .
CC(C)(C)c1ccc(C(=O)Nc2nnc(SCC(=O)NCC3CCCO3)s2)cc1 (configuration not stated) | -93* | 7% | -4 | 0% | -8% | -43%
Cc1ccc(S(=O)(=O)N2CCN(c3nc(-n4cncn4)nc4ccccc34)CC2)cc1 | . | 15% | . | . | 9% | 4%
COC(=O)c1c(N2C(=O)CC(Sc3ccccc3C(=O)O)C2=O)sc(C)c1C (configuration not stated) | 17 | ? | -1 | 0% | 6%[57.1 µM] | 13%
COc1ccc(NC(=O)Nc2cccs2)cc1OC | -26 | -12% | -1 | -2% | 12% | 90%
Cc1cc(C(=O)N(C)C2CCCCC2)no1 | -28 | 9% | -3 | -8% | 1% | -17%
Cc1ccc2nc(-c3ccncc3)[nH]c2c1 | 9 | 10% | 0 | 9% | 47% | 2.8µM*
O=C(CCSCc1ccccc1F)N1CCN(c2ccccn2)CC1 | -2 | 11% | -3 | 6% | 9% | 10µM*
O=C(/C=C/c1ccccc1)Nc1ccc(Br)cn1 | -17 | 29% | 0 | -1% | 1% | 1.4µM*
Cc1ccc(C2CC(=O)n3nc(-c4cccc(C)c4)nc3S2)cc1 (configuration not stated) | . | 8% | . | 9% | 2% | 5%
